The source of these data is the supplement of paper PMC9897528.
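Also: conidia screened in RPMI 1640 medium under 5% CO2, growth read by spectrophotometer, medium with 0.5% DMSO serving as the untreated reference.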

This test has as its system Scedosporium aurantiacum CBS 136046. Put plainly: growth inhibition relative to DMSO control (OD600); higher = more antifungal activity, active = 80 or more; extreme values may be limits of the assay. The note with it: 5 µM; 72 h; 37 °C.
Turning to `CC[C@H]1OC(=O)[C@H](C)[C@@H](O[C@H]2C[C@@](C)(OC)[C@@H](O)[C@H](C)O2)[C@H](C)[C@@H](O[C@@H]2O[C@H](C)C[C@H](N(C)C)[C@H]2O)[C@](C)(O)C[C@@H](C)C(=O)[C@H](C)[C@@H](O)[C@]1(C)O`, the growth inhibition was 0.273% (inactive). For the compound `COc1cc(NC(=O)CN2C(=O)NC(c3ccccc3)(c3ccccc3)C2=O)cc(OC)c1`, the growth inhibition was 0% (inactive). In the case of `COc1c(F)c(F)cc2c(=O)c(C(=O)O)cn(C3CC3)c12`, the growth inhibition was 43.8% (inactive). With `COc1nc2ccc(Br)cc2cc1[C@@H](c1ccccc1)[C@@](O)(CCN(C)C)c1cccc2ccccc12`, the growth inhibition was 43.6% (inactive). With `O=C(NCc1ccccc1Cl)c1cnc2ccccc2n1`, the growth inhibition is 10.6% (inactive). With `CC[C@@]1(O)C(=O)OCc2c1cc1n(c2=O)Cc2cc3c(CN(C)C)c(O)ccc3nc2-1`, the growth inhibition was 21.5% (inactive). `COc1ccc2nc(-c3ccccc3)cc(O)c2c1`: the growth inhibition was 17.5% (inactive).

Regarding `CC(N)C12CC3CC(CC(C3)C1)C2` (stereo not drawn), the growth inhibition was 10.8% (inactive). The value for `Oc1c(C(Nc2ccccn2)c2ccccc2)ccc2cccnc12` (stereo not drawn) was 35.9% (inactive); that for `CCCCCOc1ccc(/C=C2\Oc3c(ccc(O)c3O)C2=O)c(O)c1` was 1.85% (inactive); that for `Nc1nc(-c2ccccc2)nc2[nH]nc(Nc3ccc(C(F)(F)F)cc3)c12` was 16.5% (inactive). In the case of `Oc1c(C(Nc2nc3ccccc3s2)c2ccc(OC(F)F)cc2)ccc2cccnc12` (stereo not drawn), the growth inhibition is 12% (inactive). Consider `O=[N+]([O-])/C(Br)=C/c1ccc(Br)o1`, for which the growth inhibition is 0.879% (inactive).

Consider `C=C[C@]1(C)C[C@@H](OC(=O)CS[C@@H]2C[C@H]3CC[C@@H](C2)N3C)[C@]2(C)[C@H](C)CC[C@]3(CCC(=O)[C@H]32)[C@@H](C)[C@@H]1O`, for which the growth inhibition is 35.7% (inactive). Regarding `CC(C)C(=O)N[C@H]1[C@H]([C@H](O)[C@H](O)CO)OC(C(=O)O)=C[C@@H]1N=[N+]=[N-]`, the growth inhibition is 9.45% (inactive).

Turning to `COc1ccc2c(c1OC)C(=O)OC2C1c2c(cc3c(c2OC)OCO3)CCN1C` (stereo not drawn), the growth inhibition is 14.1% (inactive). As for `Cc1cc(C)n(O)c(=O)c1`, the growth inhibition is 0.961% (inactive). As to `CCc1oc2ccccc2c1C(=O)c1ccc(O)cc1`, the growth inhibition is 35.1% (inactive). As to `CCc1cc(Nc2cc(=O)n(CCN3CCN(C(=O)c4ccccc4)CC3)c(=O)[nH]2)ccc1C`, the growth inhibition is 0% (inactive).

In the case of `O=C(O)CCNC(=O)c1ccccc1`, the growth inhibition is 36.7% (inactive). As for `NC(=O)c1ccc(I)c([N+](=O)[O-])c1`, the figure is 13.9% (inactive); as for `Nc1cc(N)c2nc(-c3ccccc3)c(Nc3ccc(F)cc3)nc2c1`, 0.18% (inactive); as for `NC(=O)c1cnc2ccc(S(=O)(=O)c3ccccc3)cc2c1Nc1ccc(O)cc1`, 32.1% (inactive). The value for `Cc1ccc(N2CCC(CCOc3ccc(S(C)(=O)=O)cc3)CC2)nn1` was 24.5% (inactive); that for `Clc1cc(Cl)c2c(c1)CCc1ccccc1C2n1ccnc1` (stereo not drawn) was 80.2% (active); that for `CC(C)=CCC/C(C)=C/CNCCNC1C2CC3CC(C2)CC1C3` (stereo not drawn) was 61.4% (inactive). As for `Clc1cc2nc(C3CCNCC3)n(Cc3ccc(CNCCc4c[nH]cn4)cc3)c2cc1Cl`, the figure is 16.1% (inactive). As to `O=C(CCc1ccc2c(c1)OCO2)NCc1ccc(-c2ccccc2F)cc1`, the growth inhibition was 28.3% (inactive). On to `C[C@H]1[C@@H](c2cccc(C(F)(F)F)c2)OC(=O)N1C(=O)NCc1cncc2ccccc12`, for which the growth inhibition was 11.5% (inactive). The value for `C=CCc1cc(Cc2cnc(N)nc2N)cc(OC)c1O` was 0% (inactive); that for `CCOC(=O)/C=C/[C@H](C[C@@H]1CCNC1=O)NC(=O)[C@H](CC)n1cccc(NC(=O)c2cc(C)on2)c1=O` was 2% (inactive). `O=C(NNC(=S)Nc1ccc(Cl)cc1)c1ccncc1`: the growth inhibition was 10.8% (inactive).

On to `O=C(O)c1cc(-c2ccccc2)nc2ccccc12`, for which the growth inhibition was 12.6% (inactive).

Regarding `Cc1nc(-c2ccc(C3N(C)c4ccc(F)cc4C(=O)N3c3ccccc3)s2)cs1` (stereo not drawn), the growth inhibition was 15% (inactive).

On to `CCc1cc(O)c(Oc2cccnc2N)cc1F`, for which the growth inhibition is 12.4% (inactive). `Cc1cccc(C)c1C(=O)Nc1nc(-c2ccccn2)cc2ccccc12`: the growth inhibition is 26.2% (inactive). `O=C(O)CSc1cc(NS(=O)(=O)c2cccc3cccnc23)c2ccccc2c1O`: the growth inhibition is 20.8% (inactive).

Consider `CC(C)(C)NC(=O)N[C@H](C(=O)N1C[C@H]2[C@@H]([C@H]1C(=O)NC(CC1CCC1)C(=O)C(N)=O)C2(C)C)C(C)(C)C` (stereo partly drawn), for which the growth inhibition was 10.8% (inactive).
